Results filed as inconclusive are left out. A number with no mark means an inactive call. Calls come from the whole dose curve; as a rule, active = well fitted inhibition curve with a large enough effect; inconclusive = small, poorly fitted or top-dose-only effect; inactive = no such curve, though single readings can be large or run the other way.
Each compound was assayed against Retinaldehyde dehydrogenase 3 (Homo sapiens) (UniProt P47895) (assay: qHTS for Inhibitors of the Aldehyde Dehydrogenase Family (ALDH1A3) Validation screen (AID 2061312; note: nearly all actives have a fitted effect of over 45% in size)). Conditions: ALDH1A3 enzyme inhibition qHTS validation, fluorescence; series mostly up to 84.7 µM; activity change, negative = inhibition: at the top concentration.
% is set by controls: 0 for no effect and ±100 for the full control effect.

Structure (SMILES)	activity change, negative = inhibition [%]
Cc1cc(C(=O)N2CCCCc3ccccc32)ccc1CNC(=O)N1CCC[C@H]1C(=O)N(C)C	35.1
CNCCCC1(c2ccccc2)OC(C)(C)c2ccccc21 (stereo not given)	-19.8
CCC(C(C)O)n1ncn(-c2ccc(N3CCN(c4ccc(OCC5COC(Cn6cncn6)(c6ccc(F)cc6F)C5)cc4)CC3)cc2)c1=O (stereo not given)	39.9
c1ccc(CN(CC2=NCCN2)c2ccccc2)cc1	1.71
COc1cc(NC(=O)c2cc(C3CC3)on2)c(OC)cc1Cl	-26.8
COc1cccc(-c2cc(NCc3ccc4c(c3)OCO4)nc(N)n2)c1	62.4
COc1ccc(-c2nc(-c3cc(C(F)(F)F)cc(C(F)(F)F)c3)n(Cc3ccc(C(N)=O)cc3)c2-c2ccc(OC)cc2)cc1	28
CC1(C)CCC(C)(C)c2cc(C3(c4ccc(C(=O)O)cc4)OCCO3)ccc21	-2.49
O=C(Nc1ccc(CN2CCOCC2)cc1)c1ccc(-c2cccc(Cl)c2)o1	95.7
NS(=O)(=O)c1ccc(N2CCN(CC[C@@H]3OCCc4ccccc43)CC2)cc1	23.1
O=C(NCCCN1CCC2(CC1)OCc1ccccc12)[C@H]1CCCN1Cc1ccccc1	7.15
CN[C@@H]1[C@@H](O)[C@@H](O[C@@H]2[C@@H](O)[C@H](O[C@H]3O[C@@H]([C@@H](C)NC)CC[C@H]3N)[C@@H](N)C[C@H]2N)OC[C@]1(C)O	42.2
CCn1c2ccccc2c2cc(CNC)ccc21	12.7
Cc1onc(-c2ccccc2Cl)c1C(=O)N(C)c1ccc(Cl)cc1	32.7
COc1ccc(Cl)cc1[C@@]1(F)C(=O)Nc2cc(C(F)(F)F)ccc21	26.7
O=C(NCCCn1ccnc1)c1cc(-c2ccco2)on1	41.4
O=C(CC1NCCC[C@H]1O)Cn1cnc2cc(Br)c(Cl)cc2c1=O (stereo not given in full)	24.5
CCC1C(=O)N(C)c2cnc(Nc3ccc(C(=O)NC4CCC(N5CCN(CC6CC6)CC5)CC4)cc3OC)nc2N1C(C)C (stereo not given)	198
CS(=O)(=O)NCC1CCC(Nc2nc3c(s2)CCSc2ccccc2-3)CC1 (stereo not given)	62.9
CC(NC(=O)CCc1nc2ccccc2c(=O)[nH]1)c1ccccc1 (stereo not given)	-5.3

Structure (SMILES)	activity change, negative = inhibition [%]
CN(C)c1nc(Cc2ccc(NC(=O)c3ccc4ccccc4c3)cc2)nc(Cl)c1CC(=O)O	-18.7
CCNC(=O)N1CCCN(c2ccc(C(=O)NCCc3ccc(Cl)cc3Cl)cc2NC(=O)c2cccc(Cl)c2)CC1	-26.9
CCc1c(CC(N)=O)c2cc(OCCCP(=O)(O)O)ccc2n1Cc1ccccc1	-0.684
CC[C@H]1CN(c2nc(N)c(C(N)=O)nc2Cl)CCN1C1CCN(Cc2ccc(Cl)cc2)CC1	-29.7
CC(C)CCNc1ncccc1C(=O)N1CCN(Cc2ccccc2)CC1	10.5
CCCc1ccc(OCC(=O)N(Cc2nc(-c3cccnc3)no2)C(C)C)cc1	0.623
Cc1c(C(=O)Nc2ccc(N3CC(C)OC(C)C3)nc2)cccc1-c1ccc(OC(F)(F)F)cc1 (stereo not given)	-10.4
COCCN1CCC(C(=O)NO)(S(=O)(=O)c2ccc(Oc3ccc(OC(F)(F)F)cc3)cc2)CC1	43.8
CC1(C)CCC(C)(C)c2cc(C#Cc3ccc(C(=O)O)cc3)ccc21	15.2
O=C(NCCN1CCC(n2c(=O)[nH]c3ccccc32)CC1)c1ccc2ccccc2c1	23.8
O=C(c1cn(Cc2cncn2Cc2ccc(Br)cc2)cc1-c1cccc2ccccc12)N1CCOCC1	62.5
Cc1nc(C(=O)N2CCC[C@H]2Cc2nnc(-c3ccccc3)o2)c(-c2ccccc2F)s1	3.25
Cc1cc(-c2nncc3c(C(C)(C)C)c(OCc4ncnn4C)nn23)no1	-6.88
CCC(C)n1cc(C)c2c(C(=O)NCc3c(C)cc(C)[nH]c3=O)cc(-c3ccc(N4CCNCC4)nc3)cc21 (stereo not given)	56.3
CN(C)C(=O)NC1(c2ccccc2)CCN(CCC[C@]2(c3ccc(Cl)c(Cl)c3)CCCN(C(=O)c3ccccc3)C2)CC1	-6.61
COc1cc(-c2cn(C3CCc4c(F)cccc4N(CC(F)(F)F)C3=O)nn2)ccc1-n1cnc(C)c1 (stereo not given)	25.4
Cc1onc(-c2c(Cl)cccc2Cl)c1CC(=O)NCc1ccc(OCC(F)(F)F)nc1	-26.6
CCNC(=O)c1noc(-c2cc(Cl)c(O)cc2O)c1-c1ccc(OC)cc1	62.4
CCNC(=O)[C@H]1O[C@H](n2cnc3c(NCC(c4ccccc4)c4ccccc4)nc(C(=O)NCCNC(=O)NC4CCN(c5ccccn5)CC4)nc32)[C@H](O)[C@@H]1O	11.1
COc1cc(C(=O)NCC2(N(C)C)CCCC2)cc(OC)c1OCc1ccccc1	-9.44

— PubChem BioAssay (NCATS)
